Inconclusive results are not listed. Activity calls are given as the source filed them. Unless noted, the call rests on the fitted dose curve; in most records, active means well fitted curve in the direction sought with a large enough effect in the repeat runs; inconclusive means weak or mixed curves; inactive means no such curve, though single readings can be large; an effect the other way counts as inactive or inconclusive.
What was measured:
[1] = qHTS RealTime-Glo MT Cell Viability Assay in HepG2 cells - 32 hour (AID 1224877); further: nearly all actives have a fitted effect of over 55% in size
Method in brief: (§1)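 HepG2 suspension premixed with RealTime-Glo reagents is plated at 600 cells per well and left 5 h at 37 C/5% CO2. Compounds in DMSO then go in, and bioluminescence reflecting viable cell number is recorded over 40 h.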

[2] = A CellTox Green Cytotoxicity Assay to monitor cytotoxicity in HepG2 cells - 24 hour (AID 1224878); further: nearly all actives have a fitted effect of over 45% in size
Method in brief: (§2)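 Fluorescent DNA-binding dye, 600 HepG2 cells/well, 5 h preincubation then compound in DMSO; same plates read at 0–40 h, 37 C.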

[3] = A CellTox Green Cytotoxicity Assay to monitor cytotoxicity in HepG2 cells - 40 hour (AID 1224879); further: nearly all actives have a fitted effect of over 40% in size
Method in brief: as §2

[4] = qHTS RealTime-Glo MT Cell Viability Assay in HEK293 cells - 0 hour (AID 1224880); further: top concentration of the series differs between compounds; nearly all actives have a fitted effect of over 45% in size
Method in brief: (§3)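 Measured as luminescence from the same continuously cultured HEK293 wells at successive time points (0, 8, 16, 24, 32, 40 h) after compound addition. Reagent present from seeding; dosing at 5 h; incubation 37 C.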

[5] = A CellTox Green Cytotoxicity Assay to monitor cytotoxicity in HEK293 cells - 32 hour (AID 1224881); further: nearly all actives have a fitted effect of over 40% in size
Method in brief: (§4)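 Homogeneous no-lysis format: HEK293 cell suspension mixed with CellTox Green reagent, seeded, incubated 5 h at 37 C/5% CO2, then dosed by pintool with compound in DMSO.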

[6] = A CellTox Green Cytotoxicity Assay to monitor cytotoxicity in HepG2 cells - 0 hour (AID 1224882); further: nearly all actives have a fitted effect of over 35% in size
Method in brief: as §2

[7] = A CellTox Green Cytotoxicity Assay to monitor cytotoxicity in HEK293 cells - 8 hour (AID 1224884); further: nearly all actives have a fitted effect of over 35% in size
Method in brief: as §4

[8] = qHTS RealTime-Glo MT Cell Viability Assay in HepG2 cells - 16 hour (AID 1224885); further: nearly all actives have a fitted effect of over 50% in size
Method in brief: as §1

[9] = qHTS RealTime-Glo MT Cell Viability Assay in HEK293 cells - 24 hour (AID 1224886); further: top concentration of the series differs between compounds; nearly all actives have a fitted effect of over 50% in size
Method in brief: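 Reads taken at 0, 8, 16, 24, 32 and 40 h from the same wells. HEK293 cells (600/well) carried RealTime-Glo reagents from seeding, with compound added after a 5 h settle at 37 C.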

[10] = qHTS RealTime-Glo MT Cell Viability Assay in HEK293 cells - 8 hour (AID 1224887); further: top concentration of the series differs between compounds; nearly all actives have a fitted effect of over 50% in size
Method in brief: as §3

[11] = A CellTox Green Cytotoxicity Assay to monitor cytotoxicity in HEK293 cells - 16 hour (AID 1224888); further: nearly all actives have a fitted effect of over 35% in size
Method in brief: as §4

[12] = qHTS RealTime-Glo MT Cell Viability Assay in HepG2 cells - 0 hour (AID 1224889); further: nearly all actives have a fitted effect of over 50% in size
Method in brief: as §1

[13] = A CellTox Green Cytotoxicity Assay to monitor cytotoxicity in HepG2 cells - 8 hour (AID 1224890); further: nearly all actives have a fitted effect of over 45% in size
Method in brief: as §2

[14] = qHTS assay to identify small molecule antagonists of the estrogen receptor alpha (ER-alpha) signaling pathway using the BG1 cell line in the presence of 0.1 nM 17-beta-estradiol - cell viability counter screen (AID 1259241); further: nearly all actives have a fitted effect of over 40% in size
Method in brief: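 Live-cell protease activity (CellTiter-Fluor fluorescence, 30 min) was read in the same wells after VM7Luc4E2 cells had been exposed to compounds with 0.1 nM 17beta-estradiol for 22 hr at 37C.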

[15] = qHTS assay to identify small molecule antagonists of the androgen receptor (AR) signaling pathway using the MDA cell line in the presence of 0.5 nM R1881 - cell viability counter screen (AID 1259242); further: nearly all actives have a fitted effect of over 45% in size
Method in brief: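 Human breast carcinoma MDA-kb2 cells, cultured without CO2, receive compounds alongside 0.5 nM (final) R1881 agonist. After 16 hr at 37C, viability is taken as live-cell protease signal.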

[16] = biological target: Estrogen receptor (Homo sapiens) (UniProt P03372); assay: qHTS assay to identify small molecule antagonists of the estrogen receptor alpha (ER-alpha) signaling pathway using the BG1 cell line in the presence of 0.1 nM 17-beta-estradiol (AID 1259244); further: nearly all actives have a fitted effect of over 50% in size
Chain of Estrogen receptor (Homo sapiens) (P03372 whole entry, looked up): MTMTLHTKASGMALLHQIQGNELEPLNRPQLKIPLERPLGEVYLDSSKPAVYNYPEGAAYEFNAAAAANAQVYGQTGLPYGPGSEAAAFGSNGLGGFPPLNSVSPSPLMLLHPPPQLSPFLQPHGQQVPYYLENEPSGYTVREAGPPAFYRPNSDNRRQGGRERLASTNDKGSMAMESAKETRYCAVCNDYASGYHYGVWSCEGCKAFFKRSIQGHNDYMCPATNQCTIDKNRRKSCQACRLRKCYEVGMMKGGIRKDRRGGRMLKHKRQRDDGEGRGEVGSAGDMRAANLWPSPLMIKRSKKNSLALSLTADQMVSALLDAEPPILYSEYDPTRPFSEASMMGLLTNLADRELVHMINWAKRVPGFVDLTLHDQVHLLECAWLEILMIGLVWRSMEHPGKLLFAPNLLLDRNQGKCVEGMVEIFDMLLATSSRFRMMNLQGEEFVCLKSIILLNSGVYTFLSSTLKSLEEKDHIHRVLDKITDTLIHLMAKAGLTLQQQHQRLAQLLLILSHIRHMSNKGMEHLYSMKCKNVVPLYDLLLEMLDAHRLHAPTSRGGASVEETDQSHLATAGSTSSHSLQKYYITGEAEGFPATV
Method in brief: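 Seeding of stripped-serum-adapted VM7Luc4E2 cells, 24 h attachment, compound transfer, then 0.1 nM final 17beta-estradiol; after 22 h incubation, ONE-Glo reagent and luminescence reading.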

[17] = qHTS assay to identify small molecule phospholipidosis (PLD) inducers (AID 1259344; active means well fitted curve in the direction sought with a large enough effect; an effect the other way counts as inactive or inconclusive)
Method in brief: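 Read-out is LipidTOX Red fluorescence (ex 595/em 615) imaged in HepG2 cells after 24 h compound exposure at 37 C, with Hoechst nuclear counterstain (ex 352/em 461) allowing per-cell normalisation.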

[18] = qHTS assay to identify small molecule HDAC inhibitors (AID 1259364)
Method in brief: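 After a 2 hr compound incubation (37C, 5% CO2), HCT-116 cells seeded at 1,500/well the day before received HDAC-Glo reagent; signal read as luminescence after 30 min at room temperature.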

[19] = qHTS assay to identify small molecule HDAC inhibitors - cell viability counter screen (AID 1259365)
Method in brief: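 HCT-116 (wild type), 1,500 cells/well, overnight 37C/5% CO2; compound in DMSO 2hr; CellTiter-Glo 30min RT; luminescence read.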

[20] = A CellTox Green Cytotoxicity Assay to monitor cytotoxicity in HepG2 cells - 32 hour (AID 1224883); further: nearly all actives have a fitted effect of over 50% in size
Method in brief: as §2
On the % scale 0 is the no-effect control and ±100 the full control effect.

Nc1ccc(S(=O)(=O)Nc2ccccn2)cc1
inactive: outcome [1] | Potency [2] | Potency [3] | outcome [4] | Potency [5] | Potency [6] | Potency [7] | outcome [8] | Potency [9] | Potency [10] | Potency [11] | Potency [12] | Potency [13] | Potency [14] | Potency [15] | Potency [16] | outcome [17] | Potency [18] | outcome [19]

O=c1[nH]c(=O)c2[nH]c(=O)[nH]c2[nH]1
inactive: activity change, negative = cytotoxic [1] 0.932% [at 6.97 µM] | cytotoxicity [2] -0.222% [at 6.97 µM] | cytotoxicity increase [3] 1.9% [at 6.97 µM] | activity change, negative = cytotoxicity [4] 1.84% [at 6.97 µM] | cytotoxicity increase [5] -13.1% [at 6.97 µM] | cytotoxicity [6] -5.08% [at 6.97 µM] | cytotoxicity increase [7] -15.5% [at 6.97 µM] | activity change, negative = cytotoxic [8] 0.919% [at 6.97 µM] | activity change, negative = cytotoxicity [9] 8.57% [at 6.97 µM] | activity change, negative = cytotoxicity [10] 9.35% [at 6.97 µM] | activity change [11] -15.6% [at 6.97 µM, hits give high values] | cytotoxicity increase [13] 1.39% [at 6.97 µM] | activity change, negative = cytotoxicity [14] 0.489% [at 8.39 µM] | viability change, negative = cytotoxic [15] -0.67% [at 8.39 µM] | activity change, negative = inhibition [16] -0.565% [at 8.39 µM] | outcome [17] | activity change, negative = cytotoxicity [19] 0.314% [at 8.39 µM]

Nc1cc(C(=O)O)ccc1Cl
inactive: outcome [1] | Potency [2] | Potency [3] | outcome [4] | Potency [5] | Potency [6] | Potency [20] | outcome [8] | Potency [10] | Potency [11] | Potency [12] | Potency [13] | Potency [14] | Potency [15] | Potency [16] | Potency [18] | outcome [19]

F[Si-2](F)(F)(F)(F)F
inactive: outcome [1] | Potency [2] | Potency [3] | outcome [4] | Potency [5] | Potency [20] | Potency [7] | outcome [8] | Potency [9] | Potency [10] | Potency [11] | Potency [12] | Potency [13] | Potency [14] | Potency [15] | Potency [16] | outcome [17] | Potency [18] | outcome [19]

COc1ccc(OC)c(NC(=O)CC(C)=O)c1
inactive: outcome [1] | Potency [2] | Potency [3] | outcome [4] | Potency [5] | Potency [6] | outcome [8] | Potency [9] | Potency [10] | Potency [11] | Potency [12] | Potency [13] | Potency [14] | Potency [15] | Potency [18] | outcome [19]

Nc1cc(Cl)cc(S(=O)(=O)O)c1O
inactive: outcome [1] | Potency [2] | Potency [3] | outcome [4] | Potency [5] | Potency [6] | Potency [20] | outcome [8] | Potency [9] | Potency [10] | Potency [12] | Potency [13] | Potency [14] | Potency [15] | Potency [16] | Potency [18] | outcome [19]

C=CC(C)(O)CC/C=C(\C)CC (stereo not drawn)
inactive: outcome [1] | Potency [2] | Potency [3] | outcome [4] | Potency [5] | Potency [6] | Potency [7] | outcome [8] | Potency [9] | Potency [10] | Potency [11] | Potency [12] | Potency [13] | Potency [14] | Potency [15] | Potency [16] | Potency [18] | outcome [19]

Source: PubChem BioAssay (Tox21)
